In the supplement of paper PMC7156485:
± gives the standard deviation of the averaged measurements.

These compounds were tested on HCC1569 (assay: cell number relative to DMSO (% of DMSO); higher = more cells (less growth inhibition / toxicity)). Details: concentration: 10 µM; 24 h.
Outline: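 H1.0 nuclear intensity or cell number is expressed as percent of the plate control, with the median of replicates taken. HCC1569 and TDF cells were treated with compounds at 10 µM for 24 h at 37 °C, in triplicate, then fixed and immunostained for H1.0 with DAPI as a nuclear stain. HCC1569 values were smoothed to correct for positional effects.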
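Note: TDF denotes transformed human dermal fibroblasts of mesenchymal origin.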

Structure (SMILES)	cell number
Cl.NNC(N)=O [Semicarbazide hydrochloride]	102
Cc1ccc2c(c1)C1(CCN(CCc3nc(-c4ccccc4)oc3C)CC1)OC(=O)N2	85.9
CN1CC(C(=O)NC2(C)OC3(O)C4CCCN4C(=O)C(Cc4ccccc4)N3C2=O)CC2c3cccc4[nH]cc(c34)CC21.CS(=O)(=O)O (stereo not drawn) [Dihydroergotamine methanesulfonate]	102
CCC1(c2ccc(N)cc2)CCC(=O)NC1=O (racemic) [DL-Aminoglutethimide]	109
Cn1ncnc1COc1nn2c(-c3c(F)cccc3F)nnc2cc1C1CCC1	102
CC1=NN=C(c2ccc(N)cc2)c2cc3c(cc2C1)OCO3.Cl	97.4
Cl.Oc1ccc2c3c1OC1C(O)CCC4(O)C(C2)N(CC2CCC2)CCC314 (stereo not drawn) [Nalbuphine hydrochloride]	105
CC(N)Cc1c[nH]c2ccc(O)cc12.O=C(O)C=CC(=O)O (stereo not drawn) [alpha-Methyl-5-hydroxytryptamine maleate]	99.8
CC(C(O)CCC(C)(C)O)C1CCC2(O)C3=CC(=O)C4CC(O)C(O)CC4(C)C3CCC12C (stereo not drawn) [Ecdysone]	103
O.O=P1(N(CCCl)CCCl)NCCCO1 (stereo not drawn) [Cyclophosphamide monohydrate]	79.6
CC12Cc3cn[nH]c3CC1CCC1C2CCC2(C)C1CCC2(C)O (stereo not drawn) [Stanozolol]	94.4
Fc1cc(F)c2c(c1)C1C=CCC1C(c1cccnc1)N2 (stereo not drawn)	69.8
CCN1CC2(C)CCC(O)C34C5CC6C(OC)CC(O)(C(CC23)C14)C5C6O (stereo not drawn) [Karakoline]	103.2 ± 0.75
